Laboratory results taken from PubChem BioAssay.

Assay: osmotic lysis modulators in infected erythrocytes, primary screen, PSAC antagonist project, cell-based, P. falciparum Indochina, OD700, 3 h (AID 1156)
Conditions: higher = more signal, called active from +8 up or from −8 down

z-score, inactive:
O=C1C2C=CC(C(O)C3CCCCC3)N(Nc3ccc([N+](=O)[O-])cc3)C2C(=O)N1c1ccccc1 (centres undefined) 4.92, C=CCNC(=O)[C@H]1[C@@H]2C(=O)O[C@@H](c3ccccc3)[C@@H](c3ccccc3)N2[C@@H](c2ccc(OCCO)cc2)[C@]12C(=O)N(C(=O)OCCOC)c1ccccc12 1.22, O=C1C2C=CC(C(O)c3c(F)cccc3Cl)N(Nc3ccccc3)C2C(=O)N1c1ccccc1 (centres undefined) 0.419, CC(C)c1ccc(NN2C(C(O)c3cc(C(F)(F)F)cc(C(F)(F)F)c3)C=CC3C(=O)N(c4ccccc4)C(=O)C32)cc1 (centres undefined) -1.37, [N-]=[N+]=NCc1ccccc1C[C@]1(C(=O)O)N=C(c2ccc(OCCCO)cc2)O[C@H]1c1ccccc1N=[N+]=[N-] 4.02, O=C1O[C@H](c2ccccc2)[C@H](c2ccccc2)N2[C@H]1[C@@H](C(=O)NC[C@H](O)c1ccccc1)[C@]1(C(=O)Nc3ccccc31)[C@H]2c1ccc(OCCO)cc1 0.179, COC(=O)[C@@]1(Cc2ccc(F)cc2)[C@H]2c3cc(C(=O)N4CCCC4)n(Cc4ccc(C)o4)c3C[C@H]2CN1C(=O)c1ccccc1 1.57, COc1ccc([Si](C)(C)[C@H]2[C@H](CCn3cc([C@H](O)c4ccccc4)nn3)O[C@@]3(C(=O)N(Cc4cccc(N5CCOC5=O)c4)c4ccccc43)[C@@H]2C)cc1 -0.295, COc1ccc(CCNC(=O)[C@@]2(C)c3ccccc3C(=O)N(Cc3cc(F)cc(C(F)(F)F)c3)[C@H]2c2ccc(CO)cc2)cc1 1.24
